Measured values taken from ChEMBL document CHEMBL3433997, “St. Jude Leishmania screening dataset” (2016).

Legend:
Format in all cases: functional
[1] = biological target: Solute carrier family 2, facilitated glucose transporter member 1 (Homo sapiens) (UniProt P11166); assay: ST_JUDE_LEISH: Cytotoxicity at 2uM final concentration against transgenic Leishmania Mexicana promastigotes LmGLUT1 that are glucose transport deficient and complemented with the human glucose transporter GLUT1. Activity is measured by DNA content using SYBR green in vitro
Sequence of Solute carrier family 2, facilitated glucose transporter member 1 (Homo sapiens) (P11166 whole entry): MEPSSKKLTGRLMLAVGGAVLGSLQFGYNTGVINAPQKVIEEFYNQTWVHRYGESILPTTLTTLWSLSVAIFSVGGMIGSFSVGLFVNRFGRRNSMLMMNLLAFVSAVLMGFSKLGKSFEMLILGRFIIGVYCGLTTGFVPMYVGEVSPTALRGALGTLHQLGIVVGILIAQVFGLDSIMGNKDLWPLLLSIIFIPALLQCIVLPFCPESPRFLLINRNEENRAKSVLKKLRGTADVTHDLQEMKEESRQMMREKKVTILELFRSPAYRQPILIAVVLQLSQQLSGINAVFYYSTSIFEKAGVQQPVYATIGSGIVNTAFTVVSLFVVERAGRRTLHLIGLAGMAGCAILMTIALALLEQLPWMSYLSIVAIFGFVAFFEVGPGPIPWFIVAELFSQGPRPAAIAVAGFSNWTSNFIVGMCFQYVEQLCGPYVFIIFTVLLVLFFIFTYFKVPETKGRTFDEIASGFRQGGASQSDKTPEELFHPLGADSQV

[2] = biological target: Hexose transporter 1 (Plasmodium falciparum) (UniProt O97467); assay: ST_JUDE_LEISH: Cytotoxicity at 2uM final concentration against transgenic Leishmania Mexicana promastigotes LmPfHT that are glucose transport deficient and complemented with the Plasmodium falciparum hexose transporter. Activity is measured by DNA content using SYBR green in vitro
[3] = biological target: Glucose transporter (Leishmania mexicana) (UniProt O61059); assay: ST_JUDE_LEISH: Cytotoxicity at 2uM final concentration against transgenic Leishmania Mexicana promastigotes LmGT2 that are glucose transport deficient and complemented with the L. Mexicana glucose transporter 2. Activity is measured by DNA content using SYBR green in vitro

## CCNc1cc(C(=O)N[C@@H](Cc2ccccc2)[C@H](O)CNCC(C)C)cc(N2CCCC2=O)c1
[1]
  inhibition: 2.24%
[2]
  inhibition: 1.42%
[3]
  inhibition: -1.69%

## CCc1cc2c3c(N)nc(N)nc3ccc2n1C(CC)CC
[1]
  inhibition: 71.2%
[2]
  inhibition: 72.7%
[3]
  inhibition: 65.2%

## FC(F)(F)c1ccc2[nH]c(-c3ccc(-c4cccc(CNCCc5cccnc5)c4)s3)nc2c1
[1]
  inhibition: 3.04%
[2]
  inhibition: 2.04%
[3]
  inhibition: 4.6%

## COc1cc2ccccc2cc1OCCCN1CCN(CC(c2ccc(F)cc2)N2CCN(C(C)C)CC2)CC1 (stereo unspecified)
[1]
  inhibition: -2.97%
[2]
  inhibition: -0.78%
[3]
  inhibition: 2.29%

## CC(C)(C)c1ccc2[nH]c(-c3ccc(C(=O)NC4CCN(Cc5ccccc5)CC4)s3)nc2c1
[1]
  inhibition: 3.39%
[2]
  inhibition: 2.69%
[3]
  inhibition: 1.79%

## Cc1[nH]n(-c2cccc(C(F)(F)F)c2)c(=O)c1-c1ccc(Cl)cc1
[1]
  inhibition: 3.56%
[2]
  inhibition: 6.35%
[3]
  inhibition: 5.69%

## NC1=NC(c2ccccc2)(c2ccccc2)C(=O)N1CCCCc1ccccc1
[1]
  inhibition: -0.67%
[2]
  inhibition: 0.44%
[3]
  inhibition: -1.44%

## CCOC(=O)c1ccc(NC(=O)Nc2ccc(-c3cccc(-c4nc5ccccc5[nH]4)c3)cc2)cc1
[1]
  inhibition: 6.03%
[2]
  inhibition: 4.66%
[3]
  inhibition: 1.68%

## CC(=NNC(N)=O)C1=C(O)C(c2ccccc2)N(C2CCCCC2)C1=O (stereo unspecified)
[1]
  inhibition: -0.44%
[2]
  inhibition: -0.08%
[3]
  inhibition: -0.27%

## Cc1cc(C(=O)CN2C(=O)NC3(CCOc4ccccc43)C2=O)c(C)n1Cc1ccc(F)cc1 (stereo unspecified)
[1]
  inhibition: 3.91%
[2]
  inhibition: 2.31%
[3]
  inhibition: 1.1%

## O=C(CSc1nnc(-c2ccccc2Br)[nH]1)c1c[nH]c2ccccc12
[1]
  inhibition: -0.5%
[2]
  inhibition: -0.7%
[3]
  inhibition: 1.98%

## O=C(NC1CCN(c2ccnc(Nc3ccc(F)cc3)n2)C1)c1cc2ccccc2s1 (stereo unspecified)
[1]
  inhibition: 0.69%
[2]
  inhibition: 1.57%
[3]
  inhibition: 1.27%

## N#Cc1cccc(C(=O)Nc2ccc(-c3ccc(CN4CCCC4)cc3)cc2)c1
[1]
  inhibition: 7.84%
[2]
  inhibition: 6.53%
[3]
  inhibition: 3.78%

## NC1=NC(c2ccccc2)(c2ccccc2)C(=O)N1Cc1ccc(-c2ccncc2)cc1
[1]
  inhibition: 8.4%
[2]
  inhibition: 6.36%
[3]
  inhibition: 6.42%

## CN(/N=C/c1ccc(Cl)cc1)c1nc(NCCc2ccc(O)cc2)nc(N2CCNCC2)n1
[1]
  inhibition: 7.69%
[2]
  inhibition: 6.81%
[3]
  inhibition: 6.34%

## Cc1[nH]c(C)c([N+](=O)[O-])c(=O)c1-c1ccc(Oc2ccccc2)cc1
[1]
  inhibition: -1.81%
[2]
  inhibition: 0.5%
[3]
  inhibition: -1.98%

## CCc1sc(CN(CCCNc2cc(=O)c3ccccc3[nH]2)Cc2sc(CC)c(Br)c2-c2ccsc2)c(-c2ccsc2)c1Br
[1]
  inhibition: 3.98%
[2]
  inhibition: 4.16%
[3]
  inhibition: 5.33%

## O=C(Nc1cccc(CN2CCCN(Cc3ccc(O)cc3)CC2)c1)c1ccc2ccccc2n1
[1]
  inhibition: 2.74%
[2]
  inhibition: 2.83%
[3]
  inhibition: -3.88%

## COc1ccc(CSC2CCCCC23NC(=S)NC3=S)cc1 (stereo unspecified)
[1]
  inhibition: 4.42%
[2]
  inhibition: 1.41%
[3]
  inhibition: 3.2%

## CCOc1ccc(NC(=O)c2ccc(NCCCN3CC(C)CC(C)C3)c([N+](=O)[O-])c2)cc1 (stereo unspecified)
[1]
  inhibition: 2.9%
[2]
  inhibition: 0.9%
[3]
  inhibition: 1.09%

## CC(CNc1nc(NCC(c2ccccc2)c2ccccc2)c2nc[nH]c2n1)c1ccccc1 (stereo unspecified)
[1]
  inhibition: 3.92%
[2]
  inhibition: 5%
[3]
  inhibition: 3.73%

## CCSc1ccccc1COc1c(C)nc(N)nc1N
[1]
  inhibition: 6.84%
[2]
  inhibition: 6.09%
[3]
  inhibition: 2.41%

## Cc1cc(NC(=O)Nc2cccc(N(C)C)c2)c2ccccc2n1
[1]
  inhibition: 2.29%
[2]
  inhibition: 2.59%
[3]
  inhibition: 1.12%

## COc1ccc(S(=O)(=O)NCCCC2CCN(CCCCCNC(=O)C=Cc3ccc(Cl)c(Cl)c3)CC2)cc1
[1]
  inhibition: 0.69%
[2]
  inhibition: 0.8%
[3]
  inhibition: 3.65%

## O=C(CCN1C(=O)c2ccccc2C1=O)N1CCN(CC=Cc2ccccc2)CC1
[1]
  inhibition: -1.54%
[2]
  inhibition: -1.32%
[3]
  inhibition: -1.76%

## c1ccc(CNc2nc(NCCc3c[nH]cn3)nc(N3CCCC4CCCCC43)n2)cc1 (stereo unspecified)
[1]
  inhibition: -1.84%
[2]
  inhibition: -0.22%
[3]
  inhibition: -1.46%

## Cc1[nH]c(C)c(-c2ccc(-c3ccc(OC(F)(F)F)cc3)nc2)c(=O)c1Cl
[1]
  inhibition: -0.94%
[2]
  inhibition: -0.29%
[3]
  inhibition: 0.22%

## N=C(N)NCCCN(Cc1ccccc1)c1ccccc1
[1]
  inhibition: 3.87%
[2]
  inhibition: 2.61%
[3]
  inhibition: 1.89%

## O=C(/C=C/c1cccc(Cl)c1)N1CCC(C(O)CN2CCC3(CC2)CN(C(=O)/C=C/c2cccc(Cl)c2)c2ccccc23)CC1 (stereo unspecified)
[1]
  inhibition: 0.54%
[2]
  inhibition: 1.87%
[3]
  inhibition: 0.82%

## CC(CCCCC(=O)Nc1ccc(CC(C)NCCc2cccc(Cl)c2)cc1)NCCc1cccc(Cl)c1 (stereo unspecified)
[1]
  inhibition: 0.84%
[2]
  inhibition: 2.45%
[3]
  inhibition: -1.1%

## FC(F)(F)c1ccc2[nH]c(-c3ccc(-c4cccc(CN5CCC(CCN6CCCCC6)CC5)c4)cc3)nc2c1
[1]
  inhibition: 3.12%
[2]
  inhibition: 4.82%
[3]
  inhibition: 2.53%

## CC(C)(C)OC(=O)NCc1ccc(Nc2nnc(-c3cccc(OCC(=O)NCc4cc(C(F)(F)F)cc(C(F)(F)F)c4)c3)o2)cc1
[1]
  inhibition: 0.8%
[2]
  inhibition: 1.63%
[3]
  inhibition: 1.12%
